# According to PubChem BioAssay (EPA / NIEHS):
# Calls of active or inactive are those of the source. Rule for the calls: active = hit-call score of the fitted dose curve at least 0.9, where 1 is the maximum; inactive = score below 0.9.
# Key:
# [1] = ATG_GLI_CIS: Attagene CIS-FACTORIAL HepG2 Assay for human Zinc Finger Protein GLI1 (AID 2282945); details: HepG2, Attagene cis-factorial reporter mRNA, GLI element; actives raise or lower the signal
# Procedure, shortened: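 HepG2 cells transiently transfected with cis-promoter multiplexed reporter units report endogenous transcription factor activity. After 24 h chemical exposure, reporter mRNA was quantified by RT-PCR, 6-FAM labelling, HpaI digestion and capillary electrophoresis, with bidirectional fitting against DMSO.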
# [2] = biological target: Bile acid receptor (Homo sapiens) (UniProt Q96RI1); experiment: ATG_IR1_CIS: Attagene CIS-FACTORIAL HepG2 Assay for human Nuclear Receptor Subfamily 1 Group H Member 4 (NR1H4), IR1 submotif (AID 2282946); details: IR1 reporter transcription, actives raise or lower the signal
# Procedure, shortened: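 Transient MRTU transfection, HepG2; 24 h dosing; RNA → RT-PCR → 6-FAM primer extension → HpaI digest → capillary electrophoresis fluorescence. Gain/loss of signal fitted relative to DMSO.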
# [3] = ATG_GRE_CIS: Attagene CIS-FACTORIAL HepG2 Assay for human Glucocorticoid Response Elements (GRE) (AID 2282947); details: HepG2 GRE cis-reporter, Attagene multiplex mRNA; actives raise or lower the signal
# Procedure, shortened: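 HepG2 cells transiently transfected with multiple cis-promoter reporter units measure endogenous TF activity; 24 h compound exposure. Reporter mRNA quantified by RT-PCR, FAM labelling, HpaI digestion and capillary electrophoresis; bidirectional fit vs DMSO baseline.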
# [4] = ATG_ISRE_CIS: Attagene CIS-FACTORIAL HepG2 Assay for human Interferon Regulatory Factor 1 (IRF1) binding to an Interferon-Stimulated Response Element (ISRE) (AID 2282948); details: HepG2 ISRE cis-reporter (Attagene), mRNA transcription readout; actives raise or lower the signal
# Procedure, shortened: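 Transfected HepG2 (multiple reporter transcription units, cis elements) dosed 24 h. RNA → oligo(dT) RT → PCR → 6-FAM primer extension → HpaI → CE. DMSO = negative control/baseline.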
# [5] = ATG_M_32_CIS: Attagene CIS-FACTORIAL HepG2 Assay for M32 Transcription Factor (Internal Marker) (AID 2282949); details: HepG2 Attagene cis-factorial M32 reporter, mRNA; actives raise or lower the signal;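 note: background control marker of the multiplexed CIS panel rather than a real target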
# Procedure, shortened: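 Following 24 h chemical exposure of HepG2 cells transiently expressing cis-promoter reporter constructs, reporter transcript levels were determined by RT-PCR with fluorescent labelling and capillary electrophoresis, then fitted bidirectionally against DMSO.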
# [6] = ATG_M_06_CIS: Attagene CIS-FACTORIAL HepG2 Assay for M06 Transcription Factor (Internal Marker) (AID 2282950); details: HepG2 Attagene CIS-FACTORIAL M06 internal marker reporter; actives raise or lower the signal
# Procedure, shortened: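 Measured 24 h post-dosing in transiently transfected HepG2 cells, this internal-marker endpoint reports reporter mRNA via RT-PCR with fluorescent primer extension and capillary electrophoresis. DMSO served as negative control and baseline for bidirectional fitting.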
# [7] = biological target: Hypoxia-inducible factor 1-alpha (Homo sapiens) (UniProt Q16665); experiment: ATG_HIF1a_CIS: Attagene CIS-FACTORIAL HepG2 Assay for human Hypoxia Inducible Factor 1 (HIF1A) (AID 2282951); details: HepG2 Attagene cis-factorial HIF1a reporter transcription; actives raise or lower the signal
# Procedure, shortened: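 RT-PCR/capillary electrophoresis fluorescence readout of reporter transcripts from endogenous-TF-driven cis elements in transfected HepG2 cells, 24 h exposure; activity fitted in both directions against DMSO controls.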
# [8] = biological target: Hepatocyte nuclear factor 6 (Homo sapiens) (UniProt Q9UBC0); experiment: ATG_HNF6_CIS: Attagene CIS-FACTORIAL HepG2 Assay for human Hepatocyte Nuclear Factor 6 (HNF6) (AID 2282952); details: HepG2 Attagene cis-factorial HNF6 reporter transcription; actives raise or lower the signal
# Procedure, shortened: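 Multiplexed mRNA reporter assay in transfected HepG2; 24 h dosing; RT-PCR plus capillary electrophoresis fluorescence; DMSO-referenced bidirectional curve fitting.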
# [9] = biological target: Heat shock factor protein 1 (Homo sapiens) (UniProt Q00613); experiment: ATG_HSE_CIS: Attagene CIS-FACTORIAL HepG2 Assay for human Heat Shock Transcription Factor 1 (HSE) (AID 2282953); details: HepG2 HSE cis-reporter, Attagene RNA transcription; actives raise or lower the signal
# Procedure, shortened: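 Reporter mRNA induction in HepG2 is measured 24 h after dosing, using transiently transfected multiplexed cis-regulated reporter units. Signal comes from capillary electrophoresis of labelled RT-PCR products, with DMSO as negative control.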
# [10] = ATG_MRE_CIS: Attagene CIS-FACTORIAL HepG2 Assay for human Metal Responsive Element (MRE) (AID 2282954); details: HepG2 MRE cis-reporter transcription, Attagene multiplex; actives raise or lower the signal
# Procedure, shortened: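 HepG2 cells transiently transfected with multiple cis-element reporter units measure endogenous MTF1-driven transcription. After 24 h compound exposure, reporter mRNA is quantified by RT-PCR with 6-FAM labelling, HpaI digestion and capillary electrophoresis; bidirectional fits versus DMSO.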
# [11] = ATG_PBREM_CIS: Attagene CIS-FACTORIAL HepG2 Assay for human Phenobarbital-responsive Enhancer Module (PBREM) (AID 2282955); details: HepG2 PBREM cis-reporter, Attagene multiplexed transcription; actives raise or lower the signal
# Procedure, shortened: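 Reporter mRNA read by RT-PCR, 6-FAM primer extension, HpaI digestion and capillary electrophoresis. Transfected HepG2 cells, 24 h compound exposure. Gain or loss of signal fitted bidirectionally relative to DMSO baseline.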
# [12] = biological target: Paired box protein Pax-6 (Homo sapiens) (UniProt P26367); experiment: ATG_Pax6_CIS: Attagene CIS-FACTORIAL HepG2 Assay for human Paired Box 6 (PAX6) (AID 2282956); details: HepG2 CIS-FACTORIAL PAX6 reporter transcription, RNA readout; actives raise or lower the signal
# Procedure, shortened: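 Transient MRTU transfection of HepG2 → compound exposure 24 h → TriZol RNA, oligo(dT) RT → PCR, 6-FAM primer extension, HpaI cut → capillary electrophoresis; activity fitted both directions against DMSO.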
# [13] = ATG_PXRE_CIS: Attagene CIS-FACTORIAL HepG2 Assay for human Pregnane X Receptor Element (PXRE) (AID 2282957); details: HepG2 Attagene CIS-FACTORIAL PXRE reporter, mRNA; actives raise or lower the signal
# Procedure, shortened: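 Cells: HepG2, transiently transfected reporter units under cis promoter control. Exposure: 24 h. Detection: reporter mRNA via RT-PCR/CE fluorescence; bidirectional fitting, DMSO-referenced.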
# [14] = ATG_PPRE_CIS: Attagene CIS-FACTORIAL HepG2 Assay for human Peroxisome Proliferator-activated Response Element (PPRE) (AID 2282958); details: HepG2 PPRE cis-element reporter, Attagene transcription factor profiling; actives raise or lower the signal
# Procedure, shortened: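 Read-out: fluorescent reporter mRNA fragments resolved by capillary electrophoresis after RT-PCR. HepG2 cells carried transiently transfected PPRE-driven cis reporter constructs and were dosed for 24 h; gain or loss of signal fitted relative to DMSO.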
# [15] = ATG_RORE_CIS: Attagene CIS-FACTORIAL HepG2 Assay for human RAR-related Orphan Receptor Element (RORE) (AID 2282959); details: HepG2 Attagene cis-factorial RORE reporter, mRNA; actives raise or lower the signal
# Procedure, shortened: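 Readout: fluorescent reporter mRNA by RT-PCR plus capillary electrophoresis, 24 h after dosing transfected HepG2 cells. Endogenous transcription factor activity on a cis promoter element is measured. Gain or loss of signal fitted against DMSO.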
# [16] = ATG_Sox_CIS: Attagene CIS-FACTORIAL HepG2 Assay for human SRY-box transcription factor (SOX) (AID 2282960); details: HepG2 Attagene cis-factorial SOX reporter, mRNA; actives raise or lower the signal
# Procedure, shortened: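 Read-out: fluorescent RT-PCR products of SOX1-linked reporter transcripts resolved by capillary electrophoresis, fitted bidirectionally against DMSO. Transiently transfected HepG2 cells, 24 h after chemical exposure, endogenous transcription factor activity.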
# [17] = biological target: Transcription factor Sp1 (Homo sapiens) (UniProt P08047); experiment: ATG_Sp1_CIS: Attagene CIS-FACTORIAL HepG2 Assay for human Specificity Protein 1 (Sp1) (AID 2282961); details: HepG2 Sp1 cis-reporter transcription, actives raise or lower the signal
# Procedure, shortened: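 Read-out: fluorescence of 6-FAM-labeled, HpaI-digested RT-PCR products separated by capillary electrophoresis. HepG2 cells carried transfected cis-element reporter units and were exposed to chemicals for 24 h; gain or loss of signal fitted relative to DMSO.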
# [18] = ATG_SREBP_CIS: Attagene CIS-FACTORIAL HepG2 Assay for human Sterol Regulatory Element Binding (SREBP) (AID 2282962); details: HepG2 Attagene cis-factorial SREBP reporter, mRNA; actives raise or lower the signal
# Procedure, shortened: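 Transfected HepG2 (cis-regulated reporter library, endogenous TFs) → compound 24 h → total RNA → oligo(dT) RT → reporter-specific PCR → FAM primer extension, HpaI cut → CE fluorescence. Fit bidirectional vs DMSO.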
# [19] = biological target: Signal transducer and activator of transcription 3 (Homo sapiens) (UniProt P40763); experiment: ATG_STAT3_CIS: Attagene CIS-FACTORIAL HepG2 Assay for human Signal Transducer and Activator of Transcription 3 (STAT3) (AID 2282963); details: HepG2, Attagene cis-factorial STAT3 reporter transcription; actives raise or lower the signal
# Procedure, shortened: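 HepG2 cells transiently transfected with cis-element-driven multiple reporter transcription units; after 24 h chemical exposure, reporter mRNA measured by RT-PCR, 6-FAM primer-extension labelling, HpaI digestion and capillary electrophoresis. Bidirectional fitting versus DMSO baseline.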
# [20] = ATG_TA_CIS: Attagene CIS-FACTORIAL HepG2 Assay for human TA Basal Promoter (AID 2282964); details: HepG2 Attagene CIS-factorial TA basal promoter reporter; actives raise or lower the signal
# Procedure, shortened: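 Cis-factorial format in HepG2: reporters report endogenous factors, not chimeric Gal4 fusions. After 24 h treatment, reporter transcripts were measured by RT-PCR-capillary electrophoresis fluorescence, analysed bidirectionally versus DMSO.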
# Chain of Signal transducer and activator of transcription 3 (Homo sapiens) (P40763 whole entry, looked up): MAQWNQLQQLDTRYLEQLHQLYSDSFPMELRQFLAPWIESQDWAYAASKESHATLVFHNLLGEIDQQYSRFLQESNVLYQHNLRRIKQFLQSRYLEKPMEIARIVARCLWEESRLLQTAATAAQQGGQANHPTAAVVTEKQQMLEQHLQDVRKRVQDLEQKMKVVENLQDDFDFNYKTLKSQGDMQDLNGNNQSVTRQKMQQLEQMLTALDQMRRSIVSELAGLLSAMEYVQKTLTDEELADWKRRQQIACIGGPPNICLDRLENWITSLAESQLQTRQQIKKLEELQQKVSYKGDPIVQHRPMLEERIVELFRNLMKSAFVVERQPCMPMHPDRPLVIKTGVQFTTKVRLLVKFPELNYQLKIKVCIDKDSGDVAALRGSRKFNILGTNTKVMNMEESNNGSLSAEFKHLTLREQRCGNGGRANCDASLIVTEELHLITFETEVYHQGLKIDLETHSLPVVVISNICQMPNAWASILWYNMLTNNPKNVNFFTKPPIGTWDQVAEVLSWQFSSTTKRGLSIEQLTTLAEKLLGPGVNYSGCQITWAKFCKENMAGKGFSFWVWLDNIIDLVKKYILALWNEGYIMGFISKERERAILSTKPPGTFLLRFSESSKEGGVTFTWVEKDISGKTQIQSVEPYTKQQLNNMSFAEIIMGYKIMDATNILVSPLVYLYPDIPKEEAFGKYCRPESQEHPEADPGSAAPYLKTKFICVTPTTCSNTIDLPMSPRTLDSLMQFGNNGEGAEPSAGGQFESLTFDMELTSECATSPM
# Chain of Hypoxia-inducible factor 1-alpha (Homo sapiens) (Q16665 whole entry, looked up): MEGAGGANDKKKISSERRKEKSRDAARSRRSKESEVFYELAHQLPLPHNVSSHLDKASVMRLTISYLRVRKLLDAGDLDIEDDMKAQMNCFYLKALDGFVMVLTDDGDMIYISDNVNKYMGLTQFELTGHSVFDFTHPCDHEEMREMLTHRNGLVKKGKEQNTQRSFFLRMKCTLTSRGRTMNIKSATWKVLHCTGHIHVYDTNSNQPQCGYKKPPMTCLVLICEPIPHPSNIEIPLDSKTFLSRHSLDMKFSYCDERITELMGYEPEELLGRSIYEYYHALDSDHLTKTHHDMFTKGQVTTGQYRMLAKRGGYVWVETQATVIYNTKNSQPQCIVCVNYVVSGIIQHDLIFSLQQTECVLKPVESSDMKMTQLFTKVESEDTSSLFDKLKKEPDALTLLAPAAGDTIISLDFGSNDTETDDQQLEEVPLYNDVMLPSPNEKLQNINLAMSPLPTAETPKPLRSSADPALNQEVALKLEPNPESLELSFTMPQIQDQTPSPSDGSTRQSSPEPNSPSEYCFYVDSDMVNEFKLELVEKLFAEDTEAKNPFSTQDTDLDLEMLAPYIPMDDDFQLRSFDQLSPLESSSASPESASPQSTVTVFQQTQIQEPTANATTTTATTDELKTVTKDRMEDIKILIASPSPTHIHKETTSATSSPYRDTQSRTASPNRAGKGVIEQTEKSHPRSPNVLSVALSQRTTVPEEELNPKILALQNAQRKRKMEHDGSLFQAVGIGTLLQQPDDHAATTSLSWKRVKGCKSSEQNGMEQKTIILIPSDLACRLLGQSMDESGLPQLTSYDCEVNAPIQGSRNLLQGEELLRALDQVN
# Chain of Transcription factor Sp1 (Homo sapiens) (P08047 whole entry, looked up): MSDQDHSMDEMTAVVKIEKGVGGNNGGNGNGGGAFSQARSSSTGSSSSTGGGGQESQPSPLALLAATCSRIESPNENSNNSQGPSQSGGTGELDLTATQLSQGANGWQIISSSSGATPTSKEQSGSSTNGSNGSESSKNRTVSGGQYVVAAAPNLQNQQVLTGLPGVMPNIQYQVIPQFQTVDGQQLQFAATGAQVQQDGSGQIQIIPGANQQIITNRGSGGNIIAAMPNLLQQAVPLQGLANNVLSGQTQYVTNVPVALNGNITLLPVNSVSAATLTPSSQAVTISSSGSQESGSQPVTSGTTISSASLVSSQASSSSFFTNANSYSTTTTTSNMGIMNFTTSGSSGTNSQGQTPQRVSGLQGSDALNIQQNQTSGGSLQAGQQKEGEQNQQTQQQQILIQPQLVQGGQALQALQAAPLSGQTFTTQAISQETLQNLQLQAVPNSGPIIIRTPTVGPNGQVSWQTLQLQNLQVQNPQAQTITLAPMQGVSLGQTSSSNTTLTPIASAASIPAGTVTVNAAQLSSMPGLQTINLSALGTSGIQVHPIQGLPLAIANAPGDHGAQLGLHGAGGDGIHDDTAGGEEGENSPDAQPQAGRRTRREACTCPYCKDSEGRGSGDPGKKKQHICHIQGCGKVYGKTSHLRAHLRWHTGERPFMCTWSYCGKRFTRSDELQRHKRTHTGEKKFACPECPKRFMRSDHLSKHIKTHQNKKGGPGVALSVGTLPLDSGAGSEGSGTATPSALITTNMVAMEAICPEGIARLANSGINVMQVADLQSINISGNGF
# Chain of Paired box protein Pax-6 (Homo sapiens) (P26367 whole entry, looked up): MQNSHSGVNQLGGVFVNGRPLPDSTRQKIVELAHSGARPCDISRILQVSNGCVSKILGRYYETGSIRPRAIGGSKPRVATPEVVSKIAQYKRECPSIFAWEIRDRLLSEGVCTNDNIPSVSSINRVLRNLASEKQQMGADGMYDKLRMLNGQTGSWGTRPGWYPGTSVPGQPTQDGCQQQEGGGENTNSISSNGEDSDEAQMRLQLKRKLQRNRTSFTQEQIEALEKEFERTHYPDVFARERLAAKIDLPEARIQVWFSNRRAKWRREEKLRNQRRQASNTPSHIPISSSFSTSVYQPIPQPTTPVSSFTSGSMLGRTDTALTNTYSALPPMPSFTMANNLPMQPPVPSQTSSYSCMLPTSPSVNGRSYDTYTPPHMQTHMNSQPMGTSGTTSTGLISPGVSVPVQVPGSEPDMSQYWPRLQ
# Chain of Hepatocyte nuclear factor 6 (Homo sapiens) (Q9UBC0 whole entry, looked up): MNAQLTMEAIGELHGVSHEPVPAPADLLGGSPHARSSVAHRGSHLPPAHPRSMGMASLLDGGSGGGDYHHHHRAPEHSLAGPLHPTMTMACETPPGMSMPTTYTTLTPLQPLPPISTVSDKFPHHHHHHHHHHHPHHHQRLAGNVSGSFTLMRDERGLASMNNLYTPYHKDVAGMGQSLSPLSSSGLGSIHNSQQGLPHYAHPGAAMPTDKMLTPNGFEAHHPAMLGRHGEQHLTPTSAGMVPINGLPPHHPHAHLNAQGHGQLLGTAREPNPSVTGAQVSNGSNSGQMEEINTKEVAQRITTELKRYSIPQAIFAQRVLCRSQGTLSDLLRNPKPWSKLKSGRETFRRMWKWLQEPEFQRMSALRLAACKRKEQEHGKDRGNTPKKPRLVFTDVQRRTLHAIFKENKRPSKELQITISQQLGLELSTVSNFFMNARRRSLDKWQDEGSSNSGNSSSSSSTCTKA
# Chain of Heat shock factor protein 1 (Homo sapiens) (Q00613 whole entry, looked up): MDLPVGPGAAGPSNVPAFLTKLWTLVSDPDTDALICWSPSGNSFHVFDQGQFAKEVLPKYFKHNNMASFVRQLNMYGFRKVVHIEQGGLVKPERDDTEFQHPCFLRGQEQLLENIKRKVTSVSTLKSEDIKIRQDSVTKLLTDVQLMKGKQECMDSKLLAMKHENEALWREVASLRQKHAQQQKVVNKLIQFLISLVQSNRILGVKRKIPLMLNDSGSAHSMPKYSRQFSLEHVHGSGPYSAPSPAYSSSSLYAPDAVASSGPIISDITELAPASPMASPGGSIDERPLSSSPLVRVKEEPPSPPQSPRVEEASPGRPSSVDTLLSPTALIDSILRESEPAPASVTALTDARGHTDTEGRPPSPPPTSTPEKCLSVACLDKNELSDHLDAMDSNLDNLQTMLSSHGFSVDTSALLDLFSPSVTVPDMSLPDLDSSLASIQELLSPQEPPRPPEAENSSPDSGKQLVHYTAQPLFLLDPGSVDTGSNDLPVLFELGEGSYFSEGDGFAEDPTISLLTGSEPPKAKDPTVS
# Chain of Bile acid receptor (Homo sapiens) (Q96RI1 whole entry, looked up): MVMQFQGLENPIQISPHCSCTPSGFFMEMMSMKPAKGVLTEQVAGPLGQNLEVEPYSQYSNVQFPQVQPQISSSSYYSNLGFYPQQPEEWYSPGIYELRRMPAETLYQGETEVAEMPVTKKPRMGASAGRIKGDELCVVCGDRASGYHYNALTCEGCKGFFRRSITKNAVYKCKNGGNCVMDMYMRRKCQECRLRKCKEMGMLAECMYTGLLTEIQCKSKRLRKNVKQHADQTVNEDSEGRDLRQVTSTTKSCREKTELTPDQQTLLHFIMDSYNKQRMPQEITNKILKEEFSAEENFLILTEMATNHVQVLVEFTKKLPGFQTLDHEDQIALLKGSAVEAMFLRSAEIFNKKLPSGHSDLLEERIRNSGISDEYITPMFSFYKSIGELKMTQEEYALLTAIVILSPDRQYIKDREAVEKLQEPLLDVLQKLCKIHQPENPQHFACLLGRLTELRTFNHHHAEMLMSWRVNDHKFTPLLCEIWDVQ
structure (smiles),measurement,setting,value
OCCC(O)CO (configuration not stated),outcome,[1],inactive
same,outcome,[2],inactive
same,outcome,[3],inactive
same,outcome,[4],inactive
same,outcome,[5],inactive
same,outcome,[6],inactive
same,outcome,[7],inactive
same,outcome,[8],inactive
same,outcome,[9],inactive
same,outcome,[10],inactive
same,outcome,[11],inactive
same,outcome,[12],inactive
same,outcome,[13],inactive
same,outcome,[14],inactive
same,outcome,[15],inactive
same,outcome,[16],inactive
same,outcome,[17],inactive
same,outcome,[18],inactive
same,outcome,[19],inactive
same,outcome,[20],inactive
CO[Si](CCCOCC1CO1)(OC)OC (configuration not stated),outcome,[1],inactive
same,outcome,[2],inactive
same,outcome,[3],inactive
same,outcome,[4],inactive
same,outcome,[5],inactive
same,outcome,[6],inactive
same,outcome,[7],inactive
same,outcome,[8],inactive
same,outcome,[9],inactive
same,outcome,[10],inactive
same,outcome,[11],inactive
same,outcome,[12],inactive
same,outcome,[13],inactive
same,outcome,[14],inactive
same,outcome,[15],inactive
same,outcome,[16],inactive
same,outcome,[17],inactive
same,outcome,[18],inactive
same,outcome,[19],inactive
same,outcome,[20],inactive
CC(C)(C)c1cc(CCC(=O)NCCCCCCNC(=O)CCc2cc(C(C)(C)C)c(O)c(C(C)(C)C)c2)cc(C(C)(C)C)c1O,outcome,[1],inactive
same,outcome,[2],inactive
same,outcome,[3],inactive
same,outcome,[4],inactive
same,outcome,[5],inactive
same,outcome,[6],inactive
same,outcome,[7],inactive
same,outcome,[8],inactive
same,outcome,[9],inactive
same,outcome,[10],inactive
same,outcome,[11],inactive
same,outcome,[12],inactive
same,AC50,[13],0.169 µM (active)
same,outcome,[14],inactive
same,outcome,[15],inactive
same,outcome,[16],inactive
same,outcome,[17],inactive
same,outcome,[18],inactive
same,outcome,[19],inactive
same,outcome,[20],inactive
CSc1ccc(Cl)cc1,outcome,[1],inactive
same,outcome,[2],inactive
same,outcome,[3],inactive
same,outcome,[4],inactive
same,outcome,[5],inactive
same,outcome,[6],inactive
same,outcome,[7],inactive
same,outcome,[8],inactive
same,outcome,[9],inactive
same,outcome,[10],inactive
same,outcome,[11],inactive
same,outcome,[12],inactive
same,outcome,[13],inactive
same,outcome,[14],inactive
same,outcome,[15],inactive
same,outcome,[16],inactive
same,outcome,[17],inactive
same,outcome,[18],inactive
same,outcome,[19],inactive
CN(C)C(C)(C)CO,outcome,[1],inactive
same,outcome,[2],inactive
same,outcome,[3],inactive
same,outcome,[4],inactive
same,outcome,[5],inactive
same,outcome,[6],inactive
same,outcome,[7],inactive
same,outcome,[8],inactive
same,outcome,[9],inactive
same,outcome,[10],inactive
same,outcome,[11],inactive
same,outcome,[13],inactive
same,outcome,[14],inactive
same,outcome,[15],inactive
same,outcome,[16],inactive
same,outcome,[17],inactive
same,outcome,[18],inactive
same,outcome,[19],inactive
O=C(Cl)C(F)(F)C(F)(F)C(F)(F)C(F)(F)C(F)(F)C(F)(F)C(F)(F)F,outcome,[1],inactive
same,outcome,[2],inactive
same,outcome,[3],inactive
same,outcome,[4],inactive
same,outcome,[5],inactive
same,outcome,[6],inactive
same,outcome,[7],inactive
same,outcome,[8],inactive
same,outcome,[9],inactive
same,outcome,[10],inactive
same,outcome,[11],inactive
same,outcome,[12],inactive
same,outcome,[13],inactive
same,AC50,[14],69.5 µM (active)
same,outcome,[15],inactive
same,outcome,[16],inactive
same,outcome,[17],inactive
same,outcome,[18],inactive
same,outcome,[19],inactive
same,outcome,[20],inactive
Cc1cccc(C)n1,outcome,[1],inactive
same,outcome,[2],inactive
same,outcome,[3],inactive
same,outcome,[4],inactive
same,outcome,[5],inactive
same,outcome,[6],inactive
same,outcome,[7],inactive
same,outcome,[8],inactive
same,outcome,[9],inactive
same,outcome,[10],inactive
same,outcome,[11],inactive
same,outcome,[12],inactive
same,outcome,[13],inactive
same,outcome,[14],inactive
same,outcome,[15],inactive
same,outcome,[16],inactive
same,outcome,[17],inactive
same,outcome,[18],inactive
same,outcome,[19],inactive
same,outcome,[20],inactive
